Inconclusive results are not listed. Active and inactive are the calls of the source. Unless noted, the call rests on the fitted dose curve.

A short description of assay [1]: Nuclear factor erythroid 2-related factor 2/antioxidant responsive element (Nrf2/ARE) small molecule agonists: qHTS cell viability counter screen in human keratinocytes (AID 1919968; active means well fitted curve in the direction sought with a large enough effect in the repeat runs; an effect the other way counts as inactive or inconclusive; further: nearly all actives have a fitted effect of over 55% in size; further: potency means the concentration at half of the fitted maximal effect). In short, it runs like this: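 Viability counter-screen: KeratinoSens reporter cells, DMSO-delivered compounds, 23 h at 37 C, CellTiter-Fluor fluorescence.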
Assay [2] is described as follows: Nuclear factor erythroid 2-related factor 2/antioxidant responsive element (Nrf2/ARE) small molecule agonists: luciferase reporter gene qHTS assay in human keratinocytes (AID 1919969). Further: nearly all actives have a fitted effect of over 35% in size.
Assay [3] concerns the target Gonadotropin-releasing hormone receptor (Homo sapiens) (UniProt P30968). The experiment in a line: Human gonadotropin-releasing hormone receptor (GnRHR) small molecule agonists, calcium flux assay in GnRHR-HEK293 cells (AID 1920063). Further: nearly all actives have a fitted effect of over 35% in size. In short, it runs like this:
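Tox21-format agonist screen using human GnRHR-expressing HEK293 cells and a fluorescent calcium dye; kinetic 3-min fluorescence reading after compound addition, 15-point concentration series run in triplicate.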

In assay [4] the target is KiSS-1 receptor (Homo sapiens) (UniProt Q969F8). The experiment in a line: Human kisspeptin (KISS1R) small molecule agonists, calcium flux assay in KISS1R-HEK293 cells (AID 1920064; active means well fitted curve in the direction sought with a large enough effect in the repeat runs; an effect the other way counts as inactive or inconclusive). The method, boiled down: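 Intracellular calcium mobilization in KISS1R-HEK293 cells was recorded by fluorescence (Ex/Em 480/540) for 3 min following compound addition to cells pre-loaded 1 h with calcium dye.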
KiSS-1 receptor (Homo sapiens), sequence (Q969F8 whole entry, looked up): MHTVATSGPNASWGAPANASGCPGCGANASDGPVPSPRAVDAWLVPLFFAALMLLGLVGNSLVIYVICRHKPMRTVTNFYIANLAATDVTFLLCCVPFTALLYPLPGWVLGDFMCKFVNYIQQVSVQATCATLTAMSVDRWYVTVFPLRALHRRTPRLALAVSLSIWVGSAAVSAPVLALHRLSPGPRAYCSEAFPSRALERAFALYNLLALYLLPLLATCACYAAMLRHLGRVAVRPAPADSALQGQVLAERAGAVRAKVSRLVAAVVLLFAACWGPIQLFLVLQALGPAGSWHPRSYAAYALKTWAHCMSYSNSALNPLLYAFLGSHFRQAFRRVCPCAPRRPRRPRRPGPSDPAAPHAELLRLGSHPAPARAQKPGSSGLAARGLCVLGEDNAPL

Assay [5] is described as follows: G protein-coupled receptor (GPCR) small molecule agonists, calcium flux assay: HEK293 wild type cell line counter screen (AID 1920065). The method, boiled down: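 In this agonist-mode screen, ATP is the positive control and DMSO the vehicle. Cells grow 18 h before a 1 h dye incubation at 37 C; signal is taken at Ex/Em 480/540 over 3 min.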
In general terms: A change in cytosolic calcium serves as a functional read-out for many receptors and channels.

The nature of assay [6]: p53 small molecule agonists, cell-based qHTS assay with rat liver microsomes (AID 1963578). In short, it runs like this: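 Agonist mode in p53RE-bla reporter cells, with compounds co-incubated 16 h at 37 C alongside 0.5 mg/mL rat liver microsomes and 0.5 mg/mL NADPH (final), followed by a 2 h LiveBLAzer detection step.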
The nature of assay [7]: p53 small molecule agonists, cell-based qHTS assay with human liver microsomes: qHTS cell viability counter screen (AID 1963579). Further: nearly all actives have a fitted effect of over 45% in size. The method, boiled down: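 Metabolically activated exposure: compounds, human liver microsomes and NADPH (0.5 mg/mL final apiece) were added to p53RE-bla cells seeded 5 h earlier, left 16 h at 37 C, and then assessed for viability by CellTiter-Glo luminescence.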
On the technique in general: qHTS replaces the single test concentration by a dilution series.

Assay [8] in a line: p53 small molecule agonists, cell-based qHTS assay with rat liver microsomes: qHTS cell viability counter screen (AID 1963580). Further: nearly all actives have a fitted effect of over 45% in size. In short, it runs like this: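 p53RE-bla HCT-116 cells were exposed 16 h at 37 C to compounds with rat liver microsomes (0.5 mg/mL) and NADPH (0.5 mg/mL). Viability was measured in the same wells as ATP content by CellTiter-Glo luminescence.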
Assay [9] is described as follows: p53 small molecule agonists, cell-based qHTS assay: qHTS cell viability counter screen (AID 1963581). Further: nearly all actives have a fitted effect of over 45% in size. The method, boiled down:
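Compounds are pinned onto HCT-116 p53RE-bla cells and left 16 h at 37 C. Following the reporter FRET read, ATP is quantified by CellTiter-Glo luminescence after 30 min at room temperature.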

Assay [10] in a line: p53 small molecule agonists, cell-based qHTS assay (AID 1963582; active means well fitted activation curve with a large enough effect in the signal ratio in the repeat runs, not every such curve was filed as active; the % refers to the signal ratio). In short, it runs like this:
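Agonist activity was scored from beta-lactamase FRET fluorescence in p53RE-bla cells treated 16 h at 37 C with compounds in DMSO, substrate incubation being 2 h at room temperature.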

Assay [11] concerns the target 5-hydroxytryptamine receptor 2A (Homo sapiens) (UniProt P28223). The experiment in a line: 5-hydroxytryptamine receptor 2A (HTR2A) small molecule antagonists, cell-based qHTS assay (AID 1963586). Further: nearly all actives have a fitted effect of over 45% in size. Further: potency means the concentration at half of the fitted maximal effect. The method, boiled down: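 Antagonist-mode intracellular calcium assay: DOI (4 nM) added after 5 min compound pre-incubation at room temperature to dye-loaded HTR2A-CHO cells. Fluorescence followed for 3 min, sampled every second.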

Assay [12] addresses Muscarinic acetylcholine receptor M1 (Homo sapiens) (UniProt P11229). The experiment in a line: Cholinergic receptor muscarinic 1 (CHRM1) small molecule agonists, cell-based qHTS assay (AID 1963589). Further: nearly all actives have a fitted effect of over 35% in size. The method, boiled down: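 Stable CHRM1-CHO cells (human receptor) were incubated 18 h, dye-loaded for 1 h at 37 C and exposed to test compounds for agonist activity, with calcium-dependent fluorescence followed kinetically.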

Assay [13] can be described thus: cAMP Responsive Elements (CRE) small molecule agonists, cell-based qHTS assay (AID 1963590). In short, it runs like this: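 FRET-based beta-lactamase readout (LiveBLAzer B/G, 2 h RT) quantified CRE activation in HEK 293T CRE-bla cells after 3 h treatment with DMSO-dissolved compounds.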
For assay [14], the target named is Beta-2 adrenergic receptor (Homo sapiens) (UniProt P07550). The experiment in a line: Adrenergic beta2 receptor (ADRB2) small molecule antagonists, cell-based qHTS assay (AID 1963592). Further: nearly all actives have a fitted effect of over 50% in size. Further: potency means the concentration at half of the fitted maximal effect. The method, boiled down: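 Cells (CHO, stable ADRB2 overexpression) incubated 18-20hr at 37C; compounds added from DMSO; agonist mix (1nM isoproterenol, 100uM IBMX, 25uM Ro-20-1724) added; 0.5hr RT; d2-cAMP and anti-cAMP-cryptate added; 1hr RT; 665/615 nm read.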
Beta-2 adrenergic receptor (Homo sapiens), sequence (P07550 whole entry, looked up): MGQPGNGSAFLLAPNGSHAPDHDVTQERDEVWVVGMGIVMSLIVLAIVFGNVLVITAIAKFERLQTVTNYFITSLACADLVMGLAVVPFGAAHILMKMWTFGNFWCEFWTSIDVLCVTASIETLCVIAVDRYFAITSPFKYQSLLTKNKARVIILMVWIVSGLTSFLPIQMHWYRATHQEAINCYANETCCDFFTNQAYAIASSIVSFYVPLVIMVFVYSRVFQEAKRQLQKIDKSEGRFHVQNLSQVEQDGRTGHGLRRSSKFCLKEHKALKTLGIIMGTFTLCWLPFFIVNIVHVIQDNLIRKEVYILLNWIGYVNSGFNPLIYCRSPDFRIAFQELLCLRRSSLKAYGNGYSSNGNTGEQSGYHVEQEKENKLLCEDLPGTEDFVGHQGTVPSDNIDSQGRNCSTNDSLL

Assay [15] shares this target. The experiment in a line: Adrenergic beta2 receptor (ADRB2) small molecule agonists, cell-based qHTS assay (AID 1963593).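 Further: CHO cells stably overexpressing human ADRB2.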 In short, it runs like this:
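CHO cells stably over-expressing ADRB2 were plated overnight at 37C, then dosed with compounds plus a stimulation mix containing 100uM IBMX and 25uM Ro-20-1724 for 0.5hr at room temperature. cAMP was measured by HTRF competition, 1hr.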

Assay [16] has as its target 5-hydroxytryptamine receptor 2A (Homo sapiens) (UniProt P28223). The experiment in a line: 5-hydroxytryptamine receptor 2A (HTR2A) small molecule agonists, cell-based qHTS assay (AID 1963587). Further: nearly all actives have a fitted effect of over 30% in size. In short, it runs like this: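 CHO cells stably expressing human HTR2A, plated 18 h, loaded with calcium dye 1 h at 37 C. Agonist mode: compounds added and intracellular calcium fluorescence recorded kinetically for 2 min at 1 sec intervals.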

Assay [17] deals with Muscarinic acetylcholine receptor M1 (Homo sapiens) (UniProt P11229). The experiment in a line: Cholinergic receptor muscarinic 1 (CHRM1) small molecule antagonists, cell-based qHTS assay (AID 1963588). Further: nearly all actives have a fitted effect of over 40% in size. The method, boiled down: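 CHRM1-CHO calcium-flux assay, antagonist mode. Cells were seeded 18 h, dye-loaded 1 h at 37 C and given compound for 5 min at RT, then acetylcholine was added at 50nM. FDSS fluorescence was read 3 min; 15 concentrations, three runs.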
Muscarinic acetylcholine receptor M1 (Homo sapiens), sequence (P11229 whole entry, looked up): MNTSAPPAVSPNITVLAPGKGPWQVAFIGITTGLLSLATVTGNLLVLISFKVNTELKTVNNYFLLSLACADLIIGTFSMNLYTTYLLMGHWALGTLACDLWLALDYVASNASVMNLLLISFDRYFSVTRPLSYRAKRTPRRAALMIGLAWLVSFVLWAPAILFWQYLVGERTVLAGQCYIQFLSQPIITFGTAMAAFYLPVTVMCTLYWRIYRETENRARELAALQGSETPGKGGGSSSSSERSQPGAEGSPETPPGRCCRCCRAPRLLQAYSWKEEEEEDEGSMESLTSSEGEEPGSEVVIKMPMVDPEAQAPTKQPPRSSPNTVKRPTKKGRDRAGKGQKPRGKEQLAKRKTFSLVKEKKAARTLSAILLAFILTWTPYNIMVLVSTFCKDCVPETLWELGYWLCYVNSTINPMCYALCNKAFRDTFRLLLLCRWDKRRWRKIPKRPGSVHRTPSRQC

A short description of assay [18]: cAMP Responsive Elements (CRE) small molecule antagonists, cell-based qHTS assay (AID 1963591; active means well fitted inhibition curve with a large enough effect in the signal ratio in the repeat runs, not every such curve was filed as active; the % refers to the signal ratio). In short, it runs like this:
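qHTS in CRE-bla HEK 293T cells: compound in DMSO, then 0.25 uM NKH477 (final), 3 h at 37 °C/5% CO2; beta-lactamase FRET read-out after 2 h substrate incubation.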

Assay [19] deals with D(2) dopamine receptor (Homo sapiens) (UniProt P14416). The experiment in a line: Dopamine D2 receptor (DRD2) small molecule agonists, cell-based qHTS assay (AID 1963594). Further: nearly all actives have a fitted effect of over 35% in size. In short, it runs like this: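 HEK293 cells stably expressing human DRD2, pre-treated with PDE inhibitor Ro20-1724 (0.1 mM final) and compound 10 min at room temperature, then stimulated with NKH477 (200nM […]) for 30 min. cAMP read by HTRF (665/620 nm).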
D(2) dopamine receptor (Homo sapiens), sequence (P14416 whole entry, looked up): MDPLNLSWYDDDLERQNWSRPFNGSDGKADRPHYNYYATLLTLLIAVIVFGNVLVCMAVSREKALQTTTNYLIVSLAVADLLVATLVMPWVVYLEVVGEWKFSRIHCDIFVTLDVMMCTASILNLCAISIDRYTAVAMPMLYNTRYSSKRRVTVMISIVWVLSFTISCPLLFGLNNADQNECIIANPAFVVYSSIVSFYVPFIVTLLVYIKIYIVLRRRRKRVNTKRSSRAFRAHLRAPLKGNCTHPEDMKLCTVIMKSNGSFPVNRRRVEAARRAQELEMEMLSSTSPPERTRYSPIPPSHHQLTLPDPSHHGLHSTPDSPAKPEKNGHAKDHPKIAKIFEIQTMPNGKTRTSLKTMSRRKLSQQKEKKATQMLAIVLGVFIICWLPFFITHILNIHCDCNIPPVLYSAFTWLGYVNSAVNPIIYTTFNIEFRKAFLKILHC

For assay [20] the target is unchanged. The experiment in a line: Dopamine D2 receptor (DRD2) small molecule antagonists, cell-based qHTS assay (AID 1963595; active means well fitted inhibition curve with a large enough effect in the signal ratio in the repeat runs, with a control signal flat; the % refers to the signal ratio). In short, it runs like this: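 Stable D2 receptor HEK293 line, 24 h after seeding. Compound preincubated 10 min, then quinpirole (12 nM) with forskolin analogue NKH477 (200 nM), 30 min, room temperature. Detection by time-resolved FRET of cAMP.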

Gonadotropin-releasing hormone receptor (Homo sapiens), sequence (P30968 whole entry, looked up): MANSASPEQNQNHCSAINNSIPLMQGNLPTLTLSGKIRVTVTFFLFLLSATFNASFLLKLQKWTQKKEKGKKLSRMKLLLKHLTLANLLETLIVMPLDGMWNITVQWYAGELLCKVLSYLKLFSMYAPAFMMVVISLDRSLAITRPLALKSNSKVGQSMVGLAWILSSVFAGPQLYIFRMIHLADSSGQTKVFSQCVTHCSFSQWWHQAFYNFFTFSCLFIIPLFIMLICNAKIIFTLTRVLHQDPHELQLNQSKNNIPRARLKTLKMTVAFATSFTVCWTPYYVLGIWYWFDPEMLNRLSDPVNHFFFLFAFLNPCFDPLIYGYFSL
5-hydroxytryptamine receptor 2A (Homo sapiens), sequence (P28223 whole entry, looked up): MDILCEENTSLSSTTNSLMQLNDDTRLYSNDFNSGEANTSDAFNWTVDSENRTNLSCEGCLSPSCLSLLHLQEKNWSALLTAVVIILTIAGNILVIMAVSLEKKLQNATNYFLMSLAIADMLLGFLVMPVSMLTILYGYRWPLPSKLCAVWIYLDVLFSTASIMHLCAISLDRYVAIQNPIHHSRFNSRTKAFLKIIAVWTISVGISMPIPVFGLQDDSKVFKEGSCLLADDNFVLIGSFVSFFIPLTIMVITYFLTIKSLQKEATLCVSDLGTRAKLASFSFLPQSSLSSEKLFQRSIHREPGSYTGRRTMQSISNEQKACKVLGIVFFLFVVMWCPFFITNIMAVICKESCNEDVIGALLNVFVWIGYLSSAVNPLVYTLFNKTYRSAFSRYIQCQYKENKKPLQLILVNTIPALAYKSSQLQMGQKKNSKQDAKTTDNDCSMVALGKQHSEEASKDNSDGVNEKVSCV

For `CNCc1cc(F)ccc1Oc1ccc(Cl)c(Cl)c1`, the figures for the Potency in assay [1] and in [11] were 27.3 µM (active) and 0.266 µM (active), respectively. Also, the Potency result in assay [2], in assay [3], in assay [4], in assay [5], in assay [6] and in assay [7] was “inactive” in each case. Also, the Potency entry in assay [8], in assay [9], in [10], in [12], in assay [13] and in assay [14] was “inactive” throughout. For the same compound, the Potency entry in [15] is “inactive”.

Regarding `O[Si](c1ccccc1)(c1ccccc1)c1ccccc1`, the Potency result in assay [1], in assay [2], in [3], in [4], in assay [5] and in [6] was “inactive” each time. For the same compound, the Potency result in [7], in [8], in assay [9], in [11], in assay [16] and in assay [17] was “inactive” each time. Also, the Potency result in assay [12], in [13], in assay [18], in assay [14] and in [19] was “inactive” in each case.

On to `Cc1cc2cc3c(C)cc(=O)oc3c(C)c2o1`, for which the Potency entry in [1], in [2], in assay [3], in [4], in [5] and in [6] was “inactive” in each case. The Potency entry in assay [7], in assay [8], in assay [9], in assay [10], in [18] and in assay [14] was “inactive” throughout. Moreover, the Potency entry in assay [19] and in [20] was “inactive” each time.

`CCC[C@@H]1C[C@@H](C(=O)N[C@@H]([C@H]2O[C@H](SC)[C@H](O)[C@@H](O)[C@H]2O)[C@@H](C)O)N(C)C1`: the Potency entry in [1], in [2], in assay [3], in [4], in assay [5] and in assay [6] was “inactive” throughout. Also, the Potency result in [7], in assay [8], in assay [9], in [10], in [13] and in assay [18] was “inactive” each time. Also, the Potency entry in assay [14], in [15] and in assay [19] was “inactive” in each case.

Take `COc1ccc(S(=O)(=O)N2C(=O)[C@@](c3ccccc3OC)(N3C[C@H](O)C[C@H]3C(=O)N(C)C)c3cc(Cl)ccc32)c(OC)c1`: the Potency entry in [1], in assay [2], in assay [3], in assay [4], in assay [5] and in [6] was “inactive” each time. Also, the Potency result in [7], in [8], in [9], in [11], in [16] and in assay [17] was “inactive” throughout. Besides, the Potency entry in assay [12], in assay [14] and in assay [20] was “inactive” throughout.

On to `CCOC(=O)COC(=O)c1cc(Oc2ccc(C(F)(F)F)cc2Cl)ccc1[N+](=O)[O-]`, for which the Potency result in assay [1], in [2], in [3], in assay [4], in [5] and in assay [6] was “inactive” in each case. For the same compound, the Potency result in assay [7], in assay [8], in assay [9], in [11], in assay [16] and in assay [17] was “inactive” each time. Moreover, the Potency entry in assay [12] and in [19] was “inactive” each time. Further, in assay [14], the Potency is 61.1 µM (active).

Regarding `CCN(Cc1cccnc1)C(=O)c1cccc(Cl)c1[C@]1(C)C(=O)N(Cc2ccc(OC)cc2OC)c2ccc(Cl)cc21`, the Potency result in assay [1], in assay [2], in [3], in [4], in assay [5] and in assay [6] was “inactive” each time. The Potency result in [7], in assay [8], in [11], in assay [16], in assay [12] and in [19] was “inactive” each time.

With `O=C(O)COc1ccc2ccccc2c1`, the Potency result in assay [1], in assay [2], in assay [3], in assay [4], in assay [5] and in assay [6] was “inactive” throughout. The Potency result in [7], in assay [8], in assay [9], in [11], in [16] and in [17] was “inactive” throughout. In addition, the Potency result in assay [12], in assay [14], in assay [19] and in assay [20] was “inactive” in each case.

Values taken from PubChem BioAssay (Tox21).
